Results: ChEMBL document CHEMBL1157539, “Thousands of chemical starting points for antimalarial lead identification” (Nature, 2010)

How the values were obtained:
Assay type in all cases: functional
Plasmodium falciparum [1] = experiment: GSK_TCMDC: Inhibition of Plasmodium falciparum 3D7 in whole red blood cells, using parasite LDH activity as an index of growth. Test compounds present at 2uM
Plasmodium falciparum [2] = experiment: GSK_TCMDC: Inhibition of Plasmodium falciparum Dd2 in whole red blood cells, using parasite LDH activity as an index of growth. Test compounds present at 2uM
HepG2 = experiment: GSK_TCMDC: Percent inhibition of human HepG2 cell line. Test compounds present at 10uM.

Compound | Inhibition (Plasmodium falciparum [1]) [%] | Inhibition (Plasmodium falciparum [2]) [%] | Inhibition (HepG2) [%]
Cc1nc(Nc2ccncc2)cc(-c2ccncc2)n1 | 100 | 3 | 6
O=C(CCc1cccnc1)Nc1cccc(-c2ccc(-c3nc4cc(C(F)(F)F)ccc4[nH]3)s2)c1 | 89 | 13 | 35
CCOc1c(CNCCCNc2cc(=O)c3ccccc3[nH]2)cc(I)cc1C(C)(C)C.Cl | 100 | 89 | 17
Cc1ccccc1C1CCN(C2CCC(NC(=O)c3cc(-c4ccc(Cl)cc4)cs3)CC2)CC1 (configuration not stated) | 100 | 100 | 99
CCN(CC)CCN(Cc1ccc(-c2ccc(C(F)(F)F)cc2)cc1)C(=O)Cn1c(CCc2cccc(F)c2F)cc(=O)cc1-c1ccccc1 | 94 | 64 | 33
CN(Cc1ccc(C#N)cc1)C1CCN(c2cc(NC(=O)c3ccc(F)cc3)ccn2)CC1.O=C(O)C(F)(F)F | 86 | 10 | 24
Cc1ccc(C2(C)CN(CCCOc3cccc(-c4ccc(C(=O)NC(C)C)cc4)c3)CCO2)cc1 (configuration not stated) | 93 | 89 | 15
CCC(C)CNC(=O)CN1CN(c2ccccc2)C2(CCN(C(=O)c3ccc(Br)cc3)CC2)C1=O (configuration not stated) | 88 | 88 | 10
COc1ccc(-c2nc(NC(=O)CS(=O)(=O)c3ccc(OC)cc3)sc2C)cc1 | 95 | 89 | 6
COc1cc2nc(NCCc3ccccc3)nc(N(C)Cc3ccccc3)c2cc1OC | 96 | 58 | 31
CC(CCCCC(=O)Nc1ccc(C(F)(F)F)cc1)NCC(O)c1cccc(Cl)c1 (configuration not stated) | 99 | 92 | 51
COc1cc(-c2nc(-c3ccncc3)c(-c3ccc4c(c3)CCC4=NO)[nH]2)ccc1OCCN1CCCCC1.Cl | 100 | 80 | 75
Cc1ccc(F)c(OCC2CCCN(c3ccc(C(=O)NC4CC4)cn3)C2)c1 (configuration not stated) | 96 | 94 | 3
CN(C)CCCOc1ccc(CNCc2cccc(Oc3ccc(Cl)cc3)c2)cc1.O=C(O)C(F)(F)F | 100 | 30 | 52
COc1ccc2ncc(F)c(CCN3CCC(NCc4cc(Br)c5c(c4)OCCO5)CC3)c2n1.Cl | 100 | 94 | 26
CN1CCN(S(=O)(=O)c2cccc(Nc3nccc(N(C)c4ccc5c(c4)nc(NC(=O)c4cccs4)n5C)n3)c2)CC1 | 99 | 59 | 25
O=C(Nc1cccc(C(F)(F)F)c1)NC1CCN(c2ccnc3ccccc23)C1.O=C(O)C(F)(F)F (configuration not stated) | 100 | 69 | 23
COc1ccc2nc(C)cc(NCc3ccc4ccccc4c3)c2c1.Cl | 100 | 75 | 21
Cc1ccccc1NC(=O)NC1CCN(CCCCCNC(=O)/C=C/c2ccc(Cl)c(Cl)c2)CC1 | 100 | 20 | 13
CCOc1ccc(-c2nonc2NC(=O)c2ccccc2OC)cc1OCC | 100 | 99 | 24
O=S(=O)(c1c(Cl)cccc1Cl)N1CCCCC(c2ccc(C(F)(F)F)cc2)=N1 | 99 | 98 | 11
COc1ccc(S(=O)(=O)N2CCCc3ccc(Br)cc32)cc1N1CCN(C(=O)C(Cl)(Cl)Cl)CC1 | 97 | 93 | 23
CCn1c(-c2nonc2N)nc2c(Cl)ncc(O[C@H](CCN)c3ccccc3F)c21.Cl | 96 | 88 | 15
COc1ccc(Cl)cc1N1CCN(CCCNC(=O)c2ccc(-c3nc4cc(Cl)c(F)cc4[nH]3)s2)CC1 | 100 | 98 | 12
Cc1c(Cc2ccccc2Cl)cnc2nc(N)nc(N)c12.Cl | 91 | 96 | 67
CCOc1ccc(-n2nc3c(Cl)nnc(-c4ccccc4)c3c2-c2ccccc2)cc1 | 96 | 99 | 0
CCOc1c(Cl)cc(Cl)cc1CNCCCNc1nc2ccccc2[nH]1.Cl | 94 | 1 | 18
COc1ccc(OC)c(NC(=O)C2c3ccccc3C(=O)N(CC(C)C)C2c2cccs2)c1 (configuration not stated) | 100 | 66 | 9
c1ccc([C@H]2CN3CCSC3=N2)cc1 [LEVAMISOLE] | 93 | 1 | 11
